IDE exosite FP: insulin-degrading enzyme (human) exo-site inhibition; purified IDE, FL-6b probe fluorescence polarization; stronger effect = lower value; z-score at 20 µM; 17,000 compounds, 6.3% hits; AID 1259349;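 active = z-score of -3 or lower, meaning strong loss of probe binding signal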;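 also: His-tagged human IDE residues 42-1019 made in E. coli with 30 nM FL-6b probe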
Target sequence (P14735 42-1019 limits assumed): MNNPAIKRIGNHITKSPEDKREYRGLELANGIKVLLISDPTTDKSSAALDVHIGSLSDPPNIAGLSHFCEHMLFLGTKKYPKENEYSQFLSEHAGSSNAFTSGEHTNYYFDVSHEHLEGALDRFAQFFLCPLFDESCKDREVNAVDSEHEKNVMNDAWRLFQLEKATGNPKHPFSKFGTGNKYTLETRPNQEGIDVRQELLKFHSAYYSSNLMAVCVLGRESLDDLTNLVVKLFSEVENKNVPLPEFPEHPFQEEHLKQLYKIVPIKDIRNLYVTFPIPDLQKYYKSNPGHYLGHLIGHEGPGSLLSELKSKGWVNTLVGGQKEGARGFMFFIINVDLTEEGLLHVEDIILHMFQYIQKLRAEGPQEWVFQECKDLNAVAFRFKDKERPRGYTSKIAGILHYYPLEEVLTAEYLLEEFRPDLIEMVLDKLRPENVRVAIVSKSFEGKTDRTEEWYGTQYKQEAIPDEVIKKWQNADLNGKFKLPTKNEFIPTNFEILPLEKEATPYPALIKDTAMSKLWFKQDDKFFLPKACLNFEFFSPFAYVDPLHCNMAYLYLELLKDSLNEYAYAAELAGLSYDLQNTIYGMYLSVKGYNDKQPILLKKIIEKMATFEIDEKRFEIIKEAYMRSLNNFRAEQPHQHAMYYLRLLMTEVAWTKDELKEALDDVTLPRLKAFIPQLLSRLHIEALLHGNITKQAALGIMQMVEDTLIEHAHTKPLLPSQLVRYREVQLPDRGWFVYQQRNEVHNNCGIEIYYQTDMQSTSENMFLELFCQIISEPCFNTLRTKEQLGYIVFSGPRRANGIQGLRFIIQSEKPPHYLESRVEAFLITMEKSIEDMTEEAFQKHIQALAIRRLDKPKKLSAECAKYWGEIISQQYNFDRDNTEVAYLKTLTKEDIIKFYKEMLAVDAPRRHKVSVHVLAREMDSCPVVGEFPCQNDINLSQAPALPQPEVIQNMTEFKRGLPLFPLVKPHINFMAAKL
An asterisk follows results filed as active. The full list was thinned out, with hits kept by preference.

SMILES	IDE exosite FP
CN1CCCCN2[C@H](C1)[C@H](c1ccc(-c3ccc(F)cc3)cc1)[C@@H]2CO	0.11
CN(C)C(=O)c1cccc(-c2ccc(C3[C@@H]4CN(C(=O)c5cnccn5)C[C@H]3N4)cc2)c1 (stereo partly drawn)	0.092
O=S(=O)(c1ccccc1F)N1CCCCN2[C@@H](CO)[C@H](c3ccc(-c4cccnc4)cc3)[C@@H]2C1	2.2
N#C[C@H]1[C@H](c2ccccc2)[C@H](CO)N1S(=O)(=O)c1cccc(F)c1	0.28
C/C=C/c1ccc([C@@H]2[C@@H](CN(CC)C(=O)CN(C)C)N(C(C)=O)[C@H]2CO)cc1	0.65
CN(C)C(=O)c1ccc(-c2ccc([C@@H]3[C@H](C#N)N(C(=O)C4CCCC4)[C@H]3CO)cc2)cc1	-2.7
COc1ccccc1-c1ccc([C@H]2[C@H](C#N)N(C(=O)C3CCC3)[C@H]2CO)cc1	-8.1*
COc1cccc(C#Cc2ccc([C@@H]3[C@@H](C#N)N(C(=O)c4ccccn4)[C@@H]3CO)cc2)c1	-1.3
CCCC#Cc1ccc([C@@H]2[C@H]3CN(C(=O)Cc4cccnc4)CC(=O)N3[C@H]2CO)cc1	-4.3*
COc1cccc(C#Cc2ccc([C@@H]3[C@@H](CO)N4C(=O)CN(C(=O)Cc5cccnc5)C[C@H]34)cc2)c1	-2.3
Cc1ccccc1-c1ccc([C@@H]2[C@H](CO)N3CCCCN(S(=O)(=O)c4cn(C)cn4)C[C@@H]23)cc1	-16*
O=C(C[C@@H]1CC[C@H]2[C@@H](COC[C@@H](O)CN2C(=O)c2cnccn2)O1)N1CCN(c2ccccc2)CC1	-1.7
CCC(=O)NC[C@@H]1[C@@H](c2ccc(C3=CCCC3)cc2)[C@@H](CO)N1C(=O)CN(C)C	2.1
CN(C)CC#Cc1ccc([C@H]2[C@@H](CO)N3CCCCN(C(=O)C4CCC4)C[C@H]23)cc1	0.063
Cc1ccccc1-c1ccc([C@@H]2[C@@H](CO)N3CCCCN(S(=O)(=O)c4cn(C)cn4)C[C@H]23)cc1	-2.2
Cc1cccc(-c2ccc([C@@H]3[C@@H](CO)N4CCCCN(S(=O)(=O)c5ccccc5C)C[C@@H]34)cc2)c1	-20*
Cc1ccc(-c2ccc([C@@H]3[C@H]4CN(C(=O)c5cccnc5)CC(=O)N4[C@H]3CO)cc2)cc1	-3.6*
Cc1cccc(-c2ccc(C3[C@@H]4CN(C(=O)Nc5ccc(F)cc5)C[C@H]3N4)cc2)c1 (stereo partly drawn)	-0.36
COc1ccccc1C#Cc1ccc([C@@H]2[C@@H](C#N)N(C(=O)C3CC3)[C@H]2CO)cc1	-4.2*
COCC#Cc1ccc([C@H]2[C@@H](CO)N3CCCCN(C(=O)COC)C[C@H]23)cc1	2.6
COc1ccc(C#Cc2ccc([C@@H]3[C@H](CO)N4CCCCN(C(=O)Nc5ccccc5F)C[C@@H]34)cc2)cc1	3
O=C(C1CCOCC1)N1CC(=O)N2[C@H](CO)[C@@H](c3ccc(/C=C/c4ccccc4)cc3)[C@H]2C1	-2.1
COc1ccc2c3c(n(C)c2c1)[C@@H](CO)N(Cc1ccccc1OC)CC31CCN(CC2CC2)CC1	-1.7
O=C1CN(S(=O)(=O)c2ccccc2)C[C@H]2[C@@H](c3ccc(C#Cc4ccccc4)cc3)[C@@H](CO)N12	1.6
O=C(Cc1cccnc1)N1CC(=O)N2[C@H](CO)[C@@H](c3ccc(-c4cccc(F)c4)cc3)[C@@H]2C1	-3.4*
SMILES	IDE exosite FP
O=C(CN1CCOCC1)N1[C@H](CO)[C@H]2c3ccccc3NC[C@H]21	2.8
O=C(C1CCCCC1)N1CC(=O)N2[C@H](C1)[C@H](c1ccc(-c3ccccc3F)cc1)[C@@H]2CO	-0.71
CN1CCCCN2[C@H](CO)[C@@H](c3ccc(-c4ccccc4)cc3)[C@H]2C1	-0.23
Cc1cccc(-c2ccc([C@H]3[C@H](CO)N4C(=O)CN(C(=O)c5cnccn5)C[C@@H]34)cc2)c1	-14*
COc1cccc(-c2ccc([C@@H]3[C@H](CO)N4C(=O)CN(C(=O)c5cccnc5)C[C@@H]34)cc2)c1	-1.6
CCCC(=O)N1CC2(C1)CN(Cc1ccccc1F)[C@H](CO)c1c2c2ccc(OC)cc2n1C	0.028
COc1ccc2c3c([nH]c2c1)[C@@H](CO)N(Cc1ccccc1Cl)CC31CN(C(=O)C2CC2)C1	-3
COc1ccc(C#Cc2ccc([C@H]3[C@@H](CO)N4CCCCN(S(=O)(=O)c5ccccc5)C[C@H]34)cc2)cc1	-1.2
CC(C)CC#Cc1ccc([C@@H]2[C@H](CO)N3C(=O)CN(C(=O)Cc4cccnc4)C[C@@H]23)cc1	1.4
CCCNC(=O)Nc1ccc2c(c1)OC[C@@H](C)N(Cc1cncnc1)C[C@@H](C)[C@H](OC)CN(C)C2=O	-1.2
Cc1ccccc1-c1ccc([C@H]2[C@@H](CO)N3CCCCN(S(C)(=O)=O)C[C@@H]23)cc1	-2.3
Cn1cnc(S(=O)(=O)N2CCCCN3[C@H](CO)[C@@H](c4ccc(-c5cccc(F)c5)cc4)[C@@H]3C2)c1	-3.7*
O=C(CN1CCOCC1)N1CCCCN2[C@@H](CO)[C@@H](c3ccc(-c4ccccc4)cc3)[C@@H]2C1	-1.3
CN1C(=O)c2cc(NC(=O)c3cnccn3)ccc2OC[C@H]2O[C@@H](CC(=O)N[C@H]3CCN(Cc4ccccc4)C3)CC[C@H]21	0.95
O=C(C[C@@H]1C[C@H]2c3cc(NC(=O)C4CCOCC4)ccc3O[C@H]2[C@@H](CO)O1)NCc1cccnc1	-0.33
COc1cccc(C#Cc2ccc([C@H]3[C@@H](CO)N4C(=O)CN(C(=O)Cc5cccnc5)C[C@@H]34)cc2)c1	-1.6
C[C@@H]1CN([C@@H](C)CO)C(=O)Cc2cc(NC(=O)CCC(F)(F)F)ccc2O[C@@H]1CN(C)CC1CC1	-1
C[C@H](CO)N1C[C@H](C)[C@@H](CN(C)C(=O)Nc2cccc(F)c2)Oc2cc(C#CC3(O)CCCC3)ccc2S1(=O)=O	-0.044
CN(C[C@H]1N[C@@H](CO)[C@@H]1c1ccc(C2=CCCC2)cc1)C(=O)c1ccccn1	4.6
COCC#Cc1ccc([C@@H]2[C@H]3CN(C(=O)CN4CCOCC4)CC(=O)N3[C@H]2CO)cc1	-0.13
COc1cccc(-c2ccc([C@@H]3[C@@H](CO)N4C(=O)CN(C(=O)CN5CCOCC5)C[C@H]34)cc2)c1	-3.8*
N#C[C@H]1[C@@H](c2ccccc2-c2cccc(F)c2)[C@H](CO)N1S(=O)(=O)c1cccc(F)c1	-0.62
COc1ccccc1-c1ccc([C@H]2[C@@H](CO)N(C(C)=O)[C@H]2CN(C)C(C)=O)cc1	0.14
CCN(C[C@@H]1[C@@H](c2ccccc2)[C@H](CO)N1CC1CC1)C(=O)c1cccc(F)c1	3.5
Cc1ccc(NC(=O)Nc2ccc3c(c2)C(=O)N(C)[C@H]2CC[C@H](CC(=O)NCC(F)(F)F)O[C@@H]2CO3)cc1	-2
SMILES	IDE exosite FP
CCC(=O)N1CC(=O)N2[C@H](C1)[C@H](c1ccc(C#Cc3cccc(F)c3)cc1)[C@@H]2CO	-8.1*
O=C(NC1CCCCC1)N1CC(=O)N2[C@@H](CO)[C@@H](c3ccc(-c4ccccc4)cc3)[C@@H]2C1	-3.7*
O=C(NC1CCCC1)N1CC(=O)N2[C@H](CO)[C@@H](c3ccc(/C=C/c4ccccc4)cc3)[C@@H]2C1	0.29
CCCNC(=O)C[C@@H]1CC[C@@H]2[C@H](COc3ccc(NC(=O)CC)cc3C(=O)N2C)O1	-0.21
COc1cccc(S(=O)(=O)N2C[C@H](O)COC[C@H]3O[C@@H](CC(=O)NCCCN4CCOCC4)CC[C@@H]32)c1	0.72
C/C=C/c1ccc([C@H]2[C@@H](CO)N3C(=O)CN(Cc4ccccc4)C[C@@H]23)cc1	0.28
C[C@H]1CN([C@@H](C)CO)C(=O)c2ccccc2-c2ccccc2CO[C@H]1CN(C)Cc1ccc2c(c1)OCCN2C	0.52
CC(=O)NC[C@@H]1[C@@H](c2ccc(-c3cccc(F)c3)cc2)[C@@H](CO)N1C(=O)C1CC1	-0.18
O=C(CC(F)(F)F)N1C[C@@H]2[C@H](c3ccccc31)[C@@H](CO)N2C(=O)C1CCCCC1	1.6

Screening data (PubChem)
